Source: the supplement of paper PMC4840960
± gives the standard deviation of the averaged measurements.

System: E18 rat cortical neuron-glia co-culture
Experiment: fiber score / MBP score (myelination specific beyond OL differentiation) (ratio); higher = more myelination-specific MBP alignment
Settings: 1 µM; treatment time: 8 days (DIV5-DIV13)
Outline: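 Library compounds were applied at 1 or 5 µM in myelination medium, DIV5 to DIV13, to primary E18 rat cortical co-cultures grown at 20,000 cells/well in 96-well plates. After 4 % paraformaldehyde fixation and MBP/Olig2/DAPI immunostaining, four 10X fields per well in duplicate wells were scored. Each value is continuous MBP fiber length per Olig2+ nucleus divided by thresholded MBP area × intensity per Olig2+ nucleus.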

| Structure (SMILES) | fiber score / MBP score |
| --- | --- |
| NS(=O)(=O)c1cc2c(cc1C(F)(F)F)NCNS2(=O)=O [Hydroflumethiazide] | 0.948 |
| CN1CCc2cc(Cl)c(O)cc2C(c2ccccc2)C1 (centres undefined) | 0.959 |
| OC(CCN1CCCCC1)(c1ccccc1)C1CCCCC1 (centres undefined) [Trihexyphenidyl] | 0.616 |
| COc1ccc2[nH]c([S@@+]([O-])Cc3ncc(C)c(OC)c3C)nc2c1 [Esomeprazole] | 0.799 |
| COc1ccc(OC)c(C(O)CNC(=O)CN)c1 (centres undefined) [Midodrine] | 0.492 |
| CCCN[C@H]1CCc2nc(N)sc2C1 [Pramipexole] | 0.851 ± 0.02 |
| Nc1nc2c(ncn2COCCO)c(=O)[nH]1 [Acyclovir] | 0.568 |
| CCCCC[C@H](O)/C=C/[C@H]1[C@H](O)CC(=O)[C@@H]1CCCCCCC(=O)O [Alprostadil] | 1.12 |
| CC(C)c1ccc2oc3nc(N)c(C(=O)O)cc3c(=O)c2c1 [Amlexanox] | 0.826 |
| CN(C)[C@@H]1C(O)=C(C(N)=O)C(=O)[C@@]2(O)C(O)=C3C(=O)c4c(O)cccc4[C@@](C)(O)[C@H]3[C@H](O)[C@@H]12 [Oxytetracycline] | 0.993 |
| CC(=O)[C@H]1CC[C@H]2[C@@H]3CCC4=CC(=O)CC[C@]4(C)[C@H]3CC[C@]12C [Progesterone] | 0.688 |
| CCN(CC)CCNC(=O)c1ccc(N)cc1 [Procainamide] | 0.82 |
| COC(=O)[C@H](c1ccccc1Cl)N1CCc2sccc2C1 [Clopidogrel] | 0.707 |
| CC(C)[C@H]1CC[C@H](C(=O)N[C@H](Cc2ccccc2)C(=O)O)CC1 [Nateglinide] | 0.796 |
